Test results as given in PubChem BioAssay.
A number with no mark means an inactive call.

Assay: growth modulation of vineyard yeast isolate – strain RM11-1a, OD600, basal, 24 h, primary screen (AID 1177);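 further: cultures grown under basal conditions with no added stressor; test concentration not given here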
Conditions: S. cerevisiae RM11-1a growth, OD600, 24 h; higher = more signal, called active from +8 up or from −8 down

Structure (SMILES) | z-score
CN1CCC(CCCO)=CC1c1ccc(CN2CCCC2)cc1 (configuration not stated) | -0.0607
C=C[C@H](C)[C@@H](O)c1ccc(O)c2ccccc12 | 0.248
COCCOC(=O)N1C(=O)[C@@]2(c3cc(C#CC4=CCCCC4)ccc31)[C@H](C(=O)N1CCc3cc(OC)c(OC)cc3C1)[C@H]1C(=O)O[C@H](c3ccccc3)[C@H](c3ccccc3)N1[C@@H]2c1ccccc1OCCO | 1.78
COC(=O)C1=CC(CCCO)=CC(C2CC2)N(Cc2sc3ccccc3c2Cl)C=C1C(=O)OC (configuration not stated) | 1.61
NC(=O)NCC#Cc1ccc2c(c1)[C@]1(C(=O)N2)[C@H](C(=O)N2CCCCCCC2)[C@H]2C(=O)O[C@H](c3ccccc3)[C@H](c3ccccc3)N2[C@@H]1c1ccc(OCCO)cc1 | 2.12
COc1ccccc1CN1C(=O)c2ccccc2[C@@H](C(=O)NCCN2CCOCC2)[C@@H]1c1ccc(CO)cc1 | -0.0436
O=c1cccc(C=Cc2ccccc2)o1 | -0.0064
C=C[C@@H](COC(C)=O)N(Cc1ccc([N+](=O)[O-])cc1)S(=O)(=O)c1ccc(Br)cc1 | 1.19
CC(C)C(=C=CC[C@@H](O)c1ccccc1OCCO)C[C@@H](O)c1ccccn1 | -0.435
CCCCC=C[C@@H](NC(=O)c1ccc(C(=O)OC)cc1)c1ccccc1 | 1.18
O=c1oc(-c2ccccc2)nc2cc(Br)ccc12 | 1.6
C=CC(COC(C)=O)NS(=O)(=O)c1ccc(Br)cc1 (configuration not stated) | -0.406
